In the supplement of paper PMC13380429:

Test system: Vero E6 infected with SARS-CoV-2
Assay: morphology score (similarity to uninfected cells); higher = more like uninfected cells
Conditions: 24 h

Compound	morphology score
O=C(O)c1cc(N2N=C(C(F)(F)F)/C(=C/c3ccc(-c4ccccc4)o3)C2=O)ccc1Cl (10 µM)	0.185
Cn1c(=O)c(F)c(Nc2ccc(I)cc2F)c2c(=O)n(C[C@@H](O)CO)cnc21 (0.833333 µM)	-0.0443
Nc1nccc(Oc2ccc(NC(=O)c3c[nH]cc(-c4ccc(F)cc4)c3=O)cc2F)c1Cl [metatinib] (10 µM)	0.551
CC(C)(Sc1ccncc1-c1ccc(C#N)c2ccccc12)C(=O)O [verinurad] (10 µM)	0.122
Cc1c(C(=O)Nc2ccc(N3C[C@@H](C)O[C@@H](C)C3)nc2)cccc1-c1ccc(OC(F)(F)F)cc1 [sonidegib] (10 µM)	-0.0039
O=C(O)[C@H]1O[C@@H](Oc2cc3oc(-c4ccccc4)cc(=O)c3c(O)c2O)[C@H](O)[C@@H](O)[C@@H]1O [baicalin] (10 µM)	0.165
COc1cc2ncnc(Nc3ccc(Cl)cc3F)c2cc1OC (10 µM)	-0.174
O=C(c1cccc(Br)c1)N1CCC(N2CCCC2)CC1 (10 µM)	-0.00696
CCCCCCCCCCC(O)C1C=CC2C(=O)N(c3ccccc3)C(=O)C2N1Nc1ccc([N+](=O)[O-])cc1 (stereo not given) (10 µM)	0.496
O=C(CBr)N1CC([N+](=O)[O-])([N+](=O)[O-])C1 (10 µM)	0.0284
CCC(=O)N[C@@H]1Cc2ccccc2[C@H](c2ccccc2)C1 (10 µM)	-0.0816
CN(C)Cc1c(C(=O)NCCOc2ccc(C(=O)NO)cc2)oc2ccccc12 (10 µM)	-0.197
OC[C@H]1O[C@H]([S-])[C@H](O)[C@@H](O)[C@@H]1O.[Au+] [aurothioglucose] (10 µM)	-0.0654
NCC(O)c1ccc(O)cc1 (stereo not given) [octopamine] (10 µM)	-0.0363
O=C1NC(c2ccccc2)(c2ccccc2)C(=O)N1COP(=O)(O)O [fosphenytoin] (10 µM)	-0.197
CCn1c(=O)c(-c2cc[nH]n2)cc2c(C)nc(N)nc21 [voxtalisib] (0.833333 µM)	0.00591
CC(C)(C)c1cc(C(=O)/C(C#N)=N/Nc2cccc(Cl)c2)no1 (10 µM)	-0.0513
CCCCOc1c(C(=O)c2c(F)cc(C)cc2F)c[nH]c2nncc1-2 (10 µM)	0.383
CCc1c(-c2ccccc2)c(-c2ccccc2)nn1-c1ccccc1-c1cccc(OCC(=O)O)c1 (10 µM)	0.0748
CNC(=O)[C@H]1O[C@@H](n2cnc3c(NCc4cccc(I)c4)nc(Cl)nc32)[C@H](O)[C@@H]1O (10 µM)	-0.0292
CCNC(=O)C[C@@H]1N=C(c2ccc(Cl)cc2)c2cc(OC)ccc2-n2c(C)nnc21 (10 µM)	-0.0652
CC(C)[C@H](CO)Nc1nc(Nc2ccc(C(=O)O)c(Cl)c2)c2ncn(C(C)C)c2n1 [purvalanol-B] (10 µM)	-0.00736
CCN(C(=O)c1c(O)c2c(Cl)cccc2n(C)c1=O)c1ccccc1 [laquinimod] (10 µM)	0.168
O=C(Nc1ccc(F)cc1)N1CCc2ccccc2[C@@H]1c1ccc(C(F)(F)F)cc1 (10 µM)	0.195
CC[N+](CC)(CC)CCOc1ccc(/C=C/c2ccccc2)cc1 (10 µM)	-0.141
NS(=O)(=O)c1cc(C2(O)NC(=O)c3ccccc32)ccc1Cl (stereo not given) [chlorthalidone] (10 µM)	0.13

Test system: Vero E6 infected with SARS-CoV-2
Assay: SARS-CoV-2 infection rate relative to infected DMSO; higher = more infection, active = 60 or less
Conditions: 24 h

Compound	SARS-CoV-2 infection rate
CCOc1ccccc1-n1c(C(C)N2CCN(C(=O)COc3ccc(Cl)cc3)CC2)nc2ccccc2c1=O (stereo not given) [erastin] (0.833333 µM)	86% (inactive)
Cn1cc(-c2ccc(F)c(C(F)(F)F)c2)nc1C1CCN(c2ncnc3[nH]ncc23)CC1 (10 µM)	110% (inactive)
O=C(NC(=O)c1c(F)cccc1Cl)NC1c2ccccc2-c2ccccc21 (10 µM)	102% (inactive)
NS(=O)(=O)c1cc(C(=O)O)c(NCc2ccco2)cc1Cl [furosemide] (10 µM)	98% (inactive)
CN(C)CCC(c1ccccc1)c1ccccn1 (stereo not given) [pheniramine] (10 µM)	110% (inactive)
Cc1ccc2c(N3CCN(CCc4cccc(N5CCNC5=O)c4)CC3)cccc2n1 (10 µM)	84% (inactive)
CC(C)C[C@H](CN)CC(=O)O (10 µM)	106% (inactive)
C[C@@H](Nc1cc(F)cc(F)c1)c1cc(C(=O)N(C)C)cc2c(=O)cc(N3CCOCC3)oc12 (10 µM)	122% (inactive)
c1ccc2c(c1)Sc1ccccc1N2C[C@H]1CN2CCC1CC2 [levomequitazine] (10 µM)	86% (inactive)
CCOc1cc([C@@H](CS(C)(=O)=O)N2C(=O)c3cccc(NC(C)=O)c3C2=O)ccc1OC [apremilast] (10 µM)	89% (inactive)
Cc1cc(CC(C)CC(C)(C)C)n(O)c(=O)c1 (stereo not given) [piroctone-olamine] (10 µM)	88% (inactive)
CC(C)[C@H](O)C(=O)N[C@@H](C)C(=O)N[C@@H]1C(=O)N(C)CCc2ccccc21 [semagacestat] (10 µM)	120% (inactive)
COc1cc2c(cc1OC)-c1cc3nc4ccccc4nc3n1C(C)(C)C2 (10 µM)	91% (inactive)
O=C(O)c1cc(N2N=C(C(F)(F)F)/C(=C/c3ccc(-c4ccccc4)o3)C2=O)ccc1Cl (10 µM)	97% (inactive)
Cn1c(=O)c(F)c(Nc2ccc(I)cc2F)c2c(=O)n(C[C@@H](O)CO)cnc21 (0.833333 µM)	109% (inactive)
Nc1nccc(Oc2ccc(NC(=O)c3c[nH]cc(-c4ccc(F)cc4)c3=O)cc2F)c1Cl [metatinib] (10 µM)	102% (inactive)
CC(C)(Sc1ccncc1-c1ccc(C#N)c2ccccc12)C(=O)O [verinurad] (10 µM)	98% (inactive)
Cc1c(C(=O)Nc2ccc(N3C[C@@H](C)O[C@@H](C)C3)nc2)cccc1-c1ccc(OC(F)(F)F)cc1 [sonidegib] (10 µM)	108% (inactive)
O=C(O)[C@H]1O[C@@H](Oc2cc3oc(-c4ccccc4)cc(=O)c3c(O)c2O)[C@H](O)[C@@H](O)[C@@H]1O [baicalin] (10 µM)	100% (inactive)
COc1cc2ncnc(Nc3ccc(Cl)cc3F)c2cc1OC (10 µM)	117% (inactive)

Compound	SARS-CoV-2 infection rate
O=C(c1cccc(Br)c1)N1CCC(N2CCCC2)CC1 (10 µM)	106% (inactive)
CCCCCCCCCCC(O)C1C=CC2C(=O)N(c3ccccc3)C(=O)C2N1Nc1ccc([N+](=O)[O-])cc1 (stereo not given) (10 µM)	69.5% (inactive)
O=C(CBr)N1CC([N+](=O)[O-])([N+](=O)[O-])C1 (10 µM)	116% (inactive)
CCC(=O)N[C@@H]1Cc2ccccc2[C@H](c2ccccc2)C1 (10 µM)	110% (inactive)
CN(C)Cc1c(C(=O)NCCOc2ccc(C(=O)NO)cc2)oc2ccccc12 (10 µM)	96.5% (inactive)
OC[C@H]1O[C@H]([S-])[C@H](O)[C@@H](O)[C@@H]1O.[Au+] [aurothioglucose] (10 µM)	110% (inactive)
NCC(O)c1ccc(O)cc1 (stereo not given) [octopamine] (10 µM)	114% (inactive)
O=C1NC(c2ccccc2)(c2ccccc2)C(=O)N1COP(=O)(O)O [fosphenytoin] (10 µM)	123% (inactive)
CCn1c(=O)c(-c2cc[nH]n2)cc2c(C)nc(N)nc21 [voxtalisib] (0.833333 µM)	109% (inactive)
CC(C)(C)c1cc(C(=O)/C(C#N)=N/Nc2cccc(Cl)c2)no1 (10 µM)	104% (inactive)
CCCCOc1c(C(=O)c2c(F)cc(C)cc2F)c[nH]c2nncc1-2 (10 µM)	104% (inactive)
CCc1c(-c2ccccc2)c(-c2ccccc2)nn1-c1ccccc1-c1cccc(OCC(=O)O)c1 (10 µM)	96.5% (inactive)
CNC(=O)[C@H]1O[C@@H](n2cnc3c(NCc4cccc(I)c4)nc(Cl)nc32)[C@H](O)[C@@H]1O (10 µM)	107% (inactive)
CCNC(=O)C[C@@H]1N=C(c2ccc(Cl)cc2)c2cc(OC)ccc2-n2c(C)nnc21 (10 µM)	106% (inactive)
CC(C)[C@H](CO)Nc1nc(Nc2ccc(C(=O)O)c(Cl)c2)c2ncn(C(C)C)c2n1 [purvalanol-B] (10 µM)	101% (inactive)
CCN(C(=O)c1c(O)c2c(Cl)cccc2n(C)c1=O)c1ccccc1 [laquinimod] (10 µM)	99% (inactive)
O=C(Nc1ccc(F)cc1)N1CCc2ccccc2[C@@H]1c1ccc(C(F)(F)F)cc1 (10 µM)	87% (inactive)
CC[N+](CC)(CC)CCOc1ccc(/C=C/c2ccccc2)cc1 (10 µM)	105% (inactive)
NS(=O)(=O)c1cc(C2(O)NC(=O)c3ccccc32)ccc1Cl (stereo not given) [chlorthalidone] (10 µM)	78.5% (inactive)
